The structures appear in SMILES notation. The whole screen tested about 2,400 compounds, of which about 95 (4%) were called active.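 How the source made its calls: active means mean of duplicate membrane potential ratios lying over 3 SD above or below the buffer control mean, so actives fall on both sides; inactive means the rest.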 Only a sample is shown.

The test is described as follows: membrane potential effects in parental HEK293, counter-screen for CHT inhibitor project, cell-based, membrane potential dye (AID 493222).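 Further: parental cells lack the transporter so any hit is non-specific.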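 On membrane potential ratio readout (active if shifted either direction beyond buffer ±3SD; no single direction): ratio is peak minus trough fluorescence over baseline after EC90 choline challenge.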 The conditions noted are these: choline response, at 10 µM; active = decrease or increase beyond buffer ±3SD.
In the case of `CCCCn1c(SCC(=O)NCC2CCCO2)nc2ccc(N3CCOCC3)cc2c1=O` (configuration not stated), the membrane potential ratio readout (active if shifted either direction beyond buffer ±3SD; no single direction) result was “inactive”.
In the case of `CCn1c(SCCC(C)C)nnc1-c1c[nH]c2ccccc12`, the membrane potential ratio readout (active if shifted either direction beyond buffer ±3SD; no single direction) result is “inactive”.
As for `CCN(CC)Cc1c(C(=O)N/N=C/c2cccc(OCc3ccc(F)cc3)c2)nnn1-c1nonc1N`, the entry is “inactive”.
The value for `Cc1ccc(S(=O)(=O)/N=C(/NC(=S)Nc2c(C)n(C)n(-c3ccccc3)c2=O)c2ccccc2)cc1` was “inactive”; that for `COc1ccc(C(=O)NC(Cc2ccc(OC(=O)c3ccc(OC)cc3)cc2)C(=O)O)cc1` (configuration not stated) was “inactive”.
On to `CCCCOc1ccc(Cl)cc1CSc1nncn1N`, for which the membrane potential ratio readout (active if shifted either direction beyond buffer ±3SD; no single direction) result is “inactive”.
For `Cc1oc2c(F)c(F)c(F)c(F)c2c1S(=O)(=O)Nc1cccc(C(F)(F)F)c1`, the membrane potential ratio readout (active if shifted either direction beyond buffer ±3SD; no single direction) result is “inactive”.
In the case of `O=C(CCCN1C(=O)CSc2ncccc21)N1CCN(c2cccc(C(F)(F)F)c2)CC1`, the membrane potential ratio readout (active if shifted either direction beyond buffer ±3SD; no single direction) result was “inactive”.
The value for `CC(C)(C)c1ccc(C(=O)CSc2ncn[nH]2)cc1` was “inactive”.
The value for `O=C(Cn1ncc2c3ccccc3n(Cc3ccccc3)c2c1=O)NCCCN1CCOCC1` was “inactive”; that for `CC1(C)SC2C(NC(=O)COc3ccccc3)C(=O)N2C1C(=O)O` (configuration not stated) was “inactive”.
Take `O=C(Nc1nonc1-c1ccc(Cl)cc1)c1ccco1`: the membrane potential ratio readout (active if shifted either direction beyond buffer ±3SD; no single direction) entry is “inactive”.
Regarding `O=[N+]([O-])c1ccccc1Nc1ccc(O)cc1`, the membrane potential ratio readout (active if shifted either direction beyond buffer ±3SD; no single direction) is 2.4 (active).
As for `CC(NC(=O)c1ccc(N2CCNCC2)c([N+](=O)[O-])c1)C12CC3CC(CC(C3)C1)C2` (configuration not stated), the membrane potential ratio readout (active if shifted either direction beyond buffer ±3SD; no single direction) result is “inactive”.
`COc1ccc(S(=O)(=O)N2CCN(C(=O)NC3CCCCC3)CC2)cc1`: the membrane potential ratio readout (active if shifted either direction beyond buffer ±3SD; no single direction) entry is “inactive”.
The value for `CCOc1ccccc1Nc1ccc2nonc2c1[N+](=O)[O-]` was “inactive”; that for `O=C(O/N=C(/c1ccccc1)c1ccncc1)c1ccccc1[N+](=O)[O-]` was “inactive”; that for `O=S(=O)(c1cccc(-c2nnc(SC(F)F)n2-c2ccccc2)c1)N1CCCCC1` was “inactive”.
The value for `CN(CCC#N)c1ncnc2scc(-c3ccccc3)c12` was “inactive”; that for `COC(=O)c1ccccc1NC(=O)Cn1nc(C(F)(F)F)c2c1CCC2` was “inactive”; that for `O=C(Nc1ccccc1C(=O)NCCCn1ccnc1)c1ccc(Cl)cc1Cl` was “inactive”.
As for `O=C1c2cccc3cccc(c23)C(=O)N1CCCCCc1n[nH]c(=S)o1`, the entry is “inactive”; as for `CCN(CC)CCC(c1ccc2c(c1)OCO2)c1c(OC)cc(OC)c2c(-c3ccccc3)cc(=O)oc12` (configuration not stated), “inactive”; as for `COc1ccc(/C=C2/SC(=O)N(CCCCCC(=O)Nc3ccccc3C(=O)O)C2=S)cc1`, “inactive”.
For `COc1cccc(-c2nn(-c3ccccc3)cc2/C=C(\C#N)C(=O)NCCCn2ccnc2)c1`, the membrane potential ratio readout (active if shifted either direction beyond buffer ±3SD; no single direction) result is “inactive”.
As for `O=S(=O)(Nc1ccc(Cl)cn1)c1cnc(Cl)c(Br)c1`, the entry is “inactive”; as for `Cc1ccc2c(C)c(C(=O)N3CCC(N4CCC(C(=O)NC5CC5)CC4)CC3)oc2c1`, “inactive”.
As to `O=C(NCCCn1ccnc1)C(=O)c1cn(CC(=O)N2CCCCCC2)c2ccccc12`, the membrane potential ratio readout (active if shifted either direction beyond buffer ±3SD; no single direction) result was “inactive”.
As for `Cc1ccc2nc(Nc3ccccc3)cc(C)c2c1`, the entry is “inactive”.
As for `O=C(C1CCN(S(=O)(=O)c2ccc(Br)s2)CC1)N1CCN(c2ccccc2)CC1`, the entry is “inactive”; as for `CCS(=O)(=O)C1=NSC2=NC(=O)/C(=C\c3ccc(OS(=O)(=O)c4ccccc4)cc3)C(=N)N21`, “inactive”; as for `Cc1oc2cc([N+](=O)[O-])c(O)c([N+](=O)[O-])c2c1C(=O)c1ccc(Br)cc1`, 2.79 (active).
Consider `Cn1c2ccccc2c(=O)c2c(O)cccc21`, for which the membrane potential ratio readout (active if shifted either direction beyond buffer ±3SD; no single direction) result is “inactive”.
The value for `COc1nc(OC)nc(N(C)CCO)n1` was “inactive”; that for `O=C(/C=C/c1cn(-c2ccccc2)nc1-c1ccc2c(c1)OCCO2)NCCCN1CCOCC1` was “inactive”; that for `CCc1ccc2c(c1)C1(NN=C(c3ccccc3)S1)C(=O)N2` (configuration not stated) was “inactive”.
`Cc1ccccc1-n1c(C)cc(/C=N/NC(=O)c2ccc(CN3CCOCC3)cc2)c1C`: the membrane potential ratio readout (active if shifted either direction beyond buffer ±3SD; no single direction) entry is “inactive”.
As for `Cc1ccc(C(=O)N/C(=C/C=C/c2ccccc2)C(=O)NCc2ccco2)cc1`, the entry is “inactive”.
In the case of `CCOc1ccc(/C=C2\SC(=S)N(NC(=O)c3ccncc3)C2=O)cc1OC`, the membrane potential ratio readout (active if shifted either direction beyond buffer ±3SD; no single direction) result is “inactive”.
In the case of `CCc1cc2c(N3CCN(c4nnc(CC)s4)CC3)ncnc2s1`, the membrane potential ratio readout (active if shifted either direction beyond buffer ±3SD; no single direction) result was “inactive”.
Consider `Cc1ccc(SC(CC(=O)c2ccc(C(C)(C)C)cc2)C(=O)O)cc1` (configuration not stated), for which the membrane potential ratio readout (active if shifted either direction beyond buffer ±3SD; no single direction) entry is “inactive”.
As for `O=C(O)c1ccc(/C=C2\SC(=S)N(NC(=O)c3ccc(Br)cc3)C2=O)cc1`, the entry is “inactive”.
As for `CCC(=O)Nc1nnc(S(=O)(=O)N(CC(C)C)c2ccccc2)s1`, the entry is “inactive”.
Take `O=c1c2ccccc2nnn1CSc1nc2sc3c(c2c(=O)n1CC1CCCO1)CCC3` (configuration not stated): the membrane potential ratio readout (active if shifted either direction beyond buffer ±3SD; no single direction) entry is “inactive”.
On to `CCNC(=O)CC1C(=O)N(c2ccc(F)cc2)C(=O)N1CCc1sccc1C` (configuration not stated), for which the membrane potential ratio readout (active if shifted either direction beyond buffer ±3SD; no single direction) result is “inactive”.
With `CC(Oc1ccc2ccccc2c1)C(=O)NNC(=S)NC(=O)c1ccco1` (configuration not stated), the membrane potential ratio readout (active if shifted either direction beyond buffer ±3SD; no single direction) result is “inactive”.
The value for `Cc1cccnc1NC(=O)c1cccc(S(=O)(=O)N2CCN(c3ccc(F)cc3)CC2)c1` was “inactive”.
In the case of `Cc1cccc(-c2nc3ccc(C(=O)NCCN4CCN(C)CC4)cc3nc2-c2cccc(C)c2)c1`, the membrane potential ratio readout (active if shifted either direction beyond buffer ±3SD; no single direction) entry was “inactive”.
As for `OC1CN=C2Sc3ccccc3N2C1` (configuration not stated), the membrane potential ratio readout (active if shifted either direction beyond buffer ±3SD; no single direction) entry was “inactive”.
As for `CC(=O)Nc1nc2c(s1)C(=O)NCC(C)(C)C2`, the entry is “inactive”; as for `CCC(Oc1ccccc1C)C(=O)Nc1ccc(S(=O)(=O)Nc2cc(C)on2)cc1` (configuration not stated), “inactive”.
Turning to `CCN(CC(=O)NCc1ccc(Cl)cc1)C(=O)CSc1ccccc1`, the membrane potential ratio readout (active if shifted either direction beyond buffer ±3SD; no single direction) entry is “inactive”.
Consider `COc1ccc(OCC(=O)OCCN(C)C)cc1`, for which the membrane potential ratio readout (active if shifted either direction beyond buffer ±3SD; no single direction) result was “inactive”.
`CC(=O)N1CCN(S(=O)(=O)c2cccc(C(=O)NC3CCC(C)CC3)c2)CC1` (configuration not stated): the membrane potential ratio readout (active if shifted either direction beyond buffer ±3SD; no single direction) result was “inactive”.
The value for `CCCn1c2ccccc2c2cnn(CC(=O)NCCCN3CCCCC3CC)c(=O)c21` (configuration not stated) was “inactive”; that for `C/C(=N\Nc1nc2ccccc2[nH]1)c1cccs1` was “inactive”; that for `CCC(C(=O)N1CCOCC1)n1c(C(=O)OC)cc2occc21` (configuration not stated) was “inactive”.
As for `O=C1/C(=C/c2ccc(F)cc2)SC(=S)N1NS(=O)(=O)c1ccccc1`, the membrane potential ratio readout (active if shifted either direction beyond buffer ±3SD; no single direction) result is “inactive”.
For the compound `COc1ccc(NC(=O)c2sc(N)nc2-c2ccccc2)cc1`, the membrane potential ratio readout (active if shifted either direction beyond buffer ±3SD; no single direction) result was “inactive”.
`CC(C)CCn1c(CN(C)Cc2ccccc2)nc2c1c(=O)n(C)c(=O)n2C`: the membrane potential ratio readout (active if shifted either direction beyond buffer ±3SD; no single direction) result is “inactive”.
As to `O=C(Nc1ccc(F)c(Cl)c1)C1CCN(S(=O)(=O)c2cccnc2)CC1`, the membrane potential ratio readout (active if shifted either direction beyond buffer ±3SD; no single direction) entry is “inactive”.
As for `O=C(c1c(F)cccc1Cl)N1CCN(S(=O)(=O)c2ccc3c(c2)OCCCO3)CC1`, the entry is “inactive”.

Source of the values: PubChem BioAssay AID493222 (Johns Hopkins Ion Channel Center, 2011).
